# From PubChem
# Shown are actives, neighbours in structure and some others; about 7.3% of the full set was active somewhere.
# HCV inhibitor: qHTS Assay for Inhibitors of Hepatitis C Virus (HCV); Huh7.5.1 HCVcc-Cre infection, luciferase reporter, 44 h; Potency, µM (doses to about 41.8 µM), actives largely listed as inhibitors; actives 3.4% (n = 340,000); AID 651820, 2012; active means well fitted inhibition curve with a large enough effect; inconclusive means small, poorly fitted or top-dose-only effect, or another doubt; inactive means no such curve, though single readings can be large or run the other way
#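 Compounds are dispensed onto cells plated 4 h earlier at 1,000 per well, with HCVcc-Cre virus (about 0.5 moi) added next. Following 44 h of culture, luminescent signal is measured for 15 sec after 15 min with substrate at room temperature.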
# VACV mCherry inh: qHTS for Stage-Specific Inhibitors of Vaccinia Orthopoxvirus: mCherry Reporter Primary qHTS | Vaccinia virus mCherry reporter infection, fluorescence | actives 0.63% (n = 310,000) | Potency, µM (top dose mostly 36.5 µM), actives largely listed as inhibitors; calls by dose curve; tested in A549 cells; further: nearly all actives have a fitted effect of over 35% in size
# VACV Venus inh: qHTS for Stage-Specific Inhibitors of Vaccinia Orthopoxvirus: Venus Reporter Primary qHTS. AID 720580, 2013. actives 0.46% (n = 330,000). Vaccinia virus Venus reporter expression, fluorescence. Potency, µM (titrated, usually from 36.5 µM), most hits filed as inhibitors; calls by dose curve; tested in A549 cells; further: nearly all actives have a fitted effect of over 30% in size
# HCMV inh: qHTS Assay for inhibitors of the human cytomegalovirus (HCMV); actives 4.5% (n = 410,000); HFF cells, HCMV-luciferase reporter, 72 h; stronger effect = lower value; AID 1259415, 2018; activity change, negative = inhibition, % at 57.5 µM; in the data active means activity change below about -60%; inconclusive means no clear call, values can overlap the other calls; inactive means above about -39%
#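 Inhibition of viral replication was scored as loss of reporter luminescence in HFFs infected with HCMV-luciferase (MOI 1 PFU/cell) for 72 h; compounds tested at 2 doses, normalized to buffer and Salinomycin controls.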
# FMDV antiviral: High Throughput Screening for Foot and Mouth Disease Virus Antivirals; FMDV antiviral cell-based qHTS; Potency, µM (highest dose often 57.9 µM), usual class: inhibitors; actives 1.2% (n = 410,000); calls by dose curve; tested in HEK293T cells; further: read-out not given here; nearly all actives have a fitted effect of over 45% in size
# Hits are given with their value; i = inactive; ? = inconclusive; nt = no result given; [ ] = dose if it differs, or a comment.
SMILES,HCV inhibitor,VACV mCherry inh,VACV Venus inh,HCMV inh,FMDV antiviral
CC(=O)OCCNc1nc(-c2ccccc2)nc2ccccc12,10µM,nt,nt,i,i
CN(C)c1nc(N(C)C)nc(N(C#N)CCOc2ccccc2)n1,11.2µM,nt,i,i,?
Cc1nc(C)c(-c2csc(Nc3ccc(Cl)cn3)n2)s1,nt,?,?,i,i
CC(C)CNC(=O)c1cc([N+](=O)[O-])ccc1N1CCOCC1,i,i,i,i,i
Cc1ccc2nc(N3CCN(S(=O)(=O)c4ccc5c(c4)OCCO5)CC3)c(C#N)cc2c1,14µM,nt,nt,i,i
CCCN1[C@@H]2c3cccc(=O)n3C[C@H]1[C@H](CO)[C@H]2C(=O)OC,nt,nt,nt,i,nt
CCOC(=O)N1CCN(C2=C(NS(=O)(=O)c3ccc(Br)cc3)C(=O)c3ccccc3C2=O)CC1,nt,?,?,i,i
COC(=O)c1cn(C(=O)c2ccc(OC)cc2)c2ccccc12,?,i,?,-65,i
O=c1c(Cl)c(NCc2ccccc2Cl)cnn1C12CC3CC(CC(C3)C1)C2,i,i,i,i,i
COc1ccccc1C1CCN(C(=O)C2CCCCC2)CC1,i,nt,nt,i,i
Cc1ccc(C)c(NC(=O)CN(C)S(=O)(=O)c2cccc3nsnc23)c1,nt,i,i,i,i
CCOC(=O)C(Cc1ccccc1)C(=O)NCc1ccccc1 (centres undefined),i,i,i,i,i
CC(C)(C)C(=O)OCc1cc(=O)n2nc(C3CCCCC3)sc2n1,nt,i,i,i,i
CC(=O)c1ccc(N2CCN(C(=O)C3CCN(S(=O)(=O)c4c(C)noc4/C=C/c4ccc(C)cc4)CC3)CC2)cc1,nt,i,i,i,i
Cc1ccc2c(c1)c1nnc(SCC(=O)Nc3ccc(N(C)C)cc3)nc1n2CC(=O)O,i,nt,nt,i,i
C[C@@H]1CCCCO[C@H](CN(C)C(=O)CCC(F)(F)F)[C@H](C)CN([C@@H](C)CO)C(=O)c2cc(NS(=O)(=O)c3ccc(Cl)cc3)ccc2O1,nt,nt,nt,i,nt
C=CCN(c1ccccc1)S(=O)(=O)c1cccc(C(=O)NC2CCN(Cc3ccccc3)CC2)c1,14µM,?,?,-65,?
OCC(O)C[n+]1cccc(Br)c1 (centres undefined),nt,i,i,nt,nt
CCCCCc1cc(=O)oc2c(C(CCN3CCCCC3)c3ccc4c(c3)OCO4)c(OC)cc(OC)c12 (centres undefined),?,?,14.1µM,-80.3,i
CCOC(=O)[C@@H](C)N(C(=O)OC(C)(C)C)S(=O)(=O)N(Cc1ccccc1)[C@@H](C(=O)OC)C(C)C,nt,i,i,nt,nt
C=CCn1c(=O)[nH]c2cc(C(=O)N3CCN(c4ccc(C(C)=O)cc4)CC3)ccc2c1=O,?,nt,nt,i,14µM
CC(N)C(=O)NC(C(=O)NC(C)C(=O)Nc1cccc2ccccc12)C(C)C (centres undefined),nt,i,i,i,i
COC(=O)c1nnn(CC(=O)Nc2cc(F)ccc2F)c1C(=O)OC,nt,i,i,-109,i
CCOC(=O)c1c(NC(=O)CC)sc2c1CCN(Cc1ccccc1)C2,11.2µM,?,i,i,i
CCOc1ccc2oc(C(=O)OCC(=O)N3C(C)CCCC3C)c(C)c2c1 (centres undefined),12.6µM,nt,nt,i,?
SMILES,HCV inhibitor,VACV mCherry inh,VACV Venus inh,HCMV inh,FMDV antiviral
COc1ccc(-c2ccc(C#N)c(SCC(=O)Nc3sc4c(c3C#N)CCC4)n2)cc1OC,?,nt,nt,-87.9,i
O=C(CCc1ccccc1)OCCN1CCOCC1,i,nt,i,i,i
Cc1ccc(-n2c(C)cc(C3=NNC(=NC4CC4)SC3)c2C)cc1C,i,nt,nt,-99.5,17.8µM
Cc1cc(NS(=O)(=O)c2ccc(N)cc2)nc(C)n1,nt,nt,nt,i,nt
Nc1ncnc2nc[nH]c12,i,i,i,?,i
Cc1ccc(CN2CCCn3nc(C(=O)NCc4ccc(N(C)C)cc4)cc3C2=O)cc1,nt,i,i,i,i
Cc1ccc(S(=O)(=O)N2CCOCC2)cc1C(=O)OCC(=O)c1ccc[nH]1,11µM,nt,nt,i,i
Cc1ccc(SCc2cc(=O)[nH]c(N3CCN(Cc4ccccc4)CC3)n2)cc1,i,nt,i,i,i
C[C@H](CO)N1C[C@H](C)[C@@H](CN(C)C(=O)Nc2ccccc2)OCc2cn(nn2)CCCC1=O,nt,nt,nt,i,nt
Cc1ccc(CNS(=O)(=O)c2ccc(Cl)s2)cc1,nt,i,i,i,i
COc1ccc(C2CC(=O)Oc3c(C(CCN4CCCCC4)c4ccc(N(C)C)cc4)c(OC)cc(OC)c32)cc1 (centres undefined),i,?,?,-60.4,i
CCOC(=O)C(NC(C)=O)C(OC(C)=O)c1cccc(N(CCCl)CCCl)c1 (centres undefined),i,nt,i,-64,i
CCCCCn1c(Sc2ncccn2)nc2c1c(=O)[nH]c(=O)n2C,i,nt,i,i,i
Cc1cc(C)c(S(=O)(=O)NCc2ccc3c(c2)cc(C)n3C)c(C)c1,?,i,i,-93,i
Cc1onc(-c2ccccc2Cl)c1C(=O)NCc1cccnc1,?,nt,nt,i,i
CCC(C)NC(=O)c1sc2ncccc2c1-n1c(C)ccc1C (centres undefined),nt,i,i,i,?
CC(C)c1cc(C(=O)OCC(=O)NC2CCS(=O)(=O)C2)c(O)c(C(C)C)c1 (centres undefined),nt,i,i,i,i
Cc1cccc(N2CCN(S(=O)(=O)c3ccc(-c4cnc(C5CC5)o4)cc3)CC2)c1C,nt,i,i,i,?
O=C(NCCC1=CCCCC1)c1ccc2c(c1)N(Cc1cccc(Cl)c1)C(=O)c1ccccc1S2=O (centres undefined),nt,i,i,-62.8,i
C#CCN(C[C@@H]1[C@@H](OC(=O)NCC2CCCCC2)[C@@H](OC(=O)NCC2CCCCC2)Cn2c(=O)ccc(=O)n21)S(=O)(=O)c1ccc(C)cc1,nt,?,7.9µM,-102,10µM
COc1ccccc1N(C)S(=O)(=O)c1ccc(C(=O)Nc2cc(F)ccc2C)cc1,6.31µM,i,i,i,i
O=C(CSc1n[nH]c(-c2ccc(S(=O)(=O)NC3CCCCC3)cc2)n1)N1CCCC1,i,i,i,-61,nt
COc1ccc(-c2cc(-c3ccccc3)n3ncnc3n2)cc1,?,i,i,i,?
CCOc1ccccc1CNC(=O)C1CCCN(c2ncnc3onc(-c4ccc(F)cc4)c23)C1 (centres undefined),nt,i,i,i,i
CS(=O)(=O)N1CCc2cc(C(=O)Nc3ccc(C(F)(F)F)cc3)ccc21,nt,i,i,-63,i
SMILES,HCV inhibitor,VACV mCherry inh,VACV Venus inh,HCMV inh,FMDV antiviral
CC(C(=O)Nc1ccc(O)cc1C(=O)O)N1C(=O)/C(=C\c2cccs2)SC1=S (centres undefined),i,nt,nt,i,i
Fc1cccc(-c2cc3nc4c(c(NCc5ccco5)n3n2)CCCC4)c1,?,i,i,i,nt
O=C1CCCc2c1[nH]c1c(Br)cccc21,i,nt,11µM,i,i
CCOC(=O)N1CCC(NC(=O)C2CCCN(Cc3nc(-c4cccc(C)c4)oc3C)C2)CC1 (centres undefined),?,i,i,-73,?
CCOc1ccc(S(=O)(=O)/N=C(/Nc2ccc(S(N)(=O)=O)cc2)c2ccccc2)cc1,i,nt,nt,-102.9,i
COc1cc(-c2nc3ccccn3c2NCc2ccccc2)ccc1SC1CCCCC1,?,?,?,nt,22µM
CCN(CC)C(=O)CSc1nc2c(sc(=S)n2-c2ccccc2)c(=O)n1-c1ccc(OC)c(OC)c1,?,nt,nt,-68,i
COC(=O)c1ccc(NC(=O)c2nn(C)c3c2COc2ccccc2-3)cc1,nt,i,i,-70.9,?
